Results published in the supplement of paper PMC10849652.
The full data set covers some 8,800 targets. This sample favours those with a hit. About 0.5% of all pairs of compound and target were hits. A number with no mark means an inactive call.

Key:
Experiment in all cases: log2 fold change, soluble protein after heating vs DMSO (PISA); higher = thermal stabilisation; K562 lysate, 10 uM; active = over 0.2 and 3.5 SD of the protein, either way, in both replicates (recomputed)
vemurafenib = compound: CCCS(=O)(=O)Nc1ccc(F)c(C(=O)c2c[nH]c3ncc(-c4ccc(Cl)cc4)cc23)c1F [vemurafenib]
Method in brief: (§1)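 A 30 min treatment with 10 μM compound was applied to crude K562 extract at 1 mg/mL protein in PBS pH 7.4 with 1 mM MgCl2. Heating for 3 min spanned 48°C-58°C, after which aliquots were pooled, adjusted to 0.5% NP-40 at 4°C and spun at 21,000xg for 90 min. TMTpro 16plex LC-MS/MS of the supernatant, with channel sums equalised, gave values recorded as log-two fold change in thermal stability against solvent controls, from duplicates.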

[1] = compound: CCCS(=O)(=O)Nc1ccc(F)c(C(=O)c2c[nH]c3ncc(Cl)cc23)c1F
Method in brief: as §1

[2] = compound: CC[C@@H]1C(=O)N(C)c2cnc(Nc3ccc(C(=O)NC4CCN(C)CC4)cc3OC)nc2N1C1CCCC1
Method in brief: as §1

volasertib = compound: CC[C@@H]1C(=O)N(C)c2cnc(Nc3ccc(C(=O)N[C@H]4CC[C@H](N5CCN(CC6CC6)CC5)CC4)cc3OC)nc2N1C(C)C [volasertib]
Method in brief: as §1

[3] = compound: CCn1c(C(=O)N(C2CC2)C2CC2)cc2c3c(ncn3C)c(Nc3cc(C)n(C)n3)nc21
Method in brief: as §1

saracatinib = compound: CN1CCN(CCOc2cc(OC3CCOCC3)c3c(Nc4c(Cl)ccc5c4OCO5)ncnc3c2)CC1 [saracatinib]
Method in brief: as §1

barasertib = compound: CCN(CCCOc1ccc2c(Nc3cc(CC(=O)Nc4cccc(F)c4)[nH]n3)ncnc2c1)CCOP(=O)(O)O [barasertib]
Method in brief: as §1

[4] = compound: CCn1cc(-c2ccnc3[nH]c(-c4cccc(CN(C)C)c4)cc23)c(-c2ccc(NC(=O)N(C)C)cc2)n1
Method in brief: as §1

[5] = compound: CN1CCC(CNc2ccc3ncc(-c4cccc(OC(F)(F)F)c4)n3n2)CC1
Method in brief: as §1

sotrastaurin = compound: CN1CCN(c2nc(C3=C(c4c[nH]c5ccccc45)C(=O)NC3=O)c3ccccc3n2)CC1 [sotrastaurin]
Method in brief: as §1

ARHGEF2 (UniProt V9GYF0)
log2 fold change (vemurafenib): -0.013
log2 fold change [1]: 0.05
log2 fold change [2]: 0.022
log2 fold change (volasertib): -0.022
log2 fold change [3]: 0.11
log2 fold change (saracatinib): -0.114

ARL13B (UniProt Q3SXY8)
Chain of UniProt Q3SXY8 (Q3SXY8 whole entry, looked up): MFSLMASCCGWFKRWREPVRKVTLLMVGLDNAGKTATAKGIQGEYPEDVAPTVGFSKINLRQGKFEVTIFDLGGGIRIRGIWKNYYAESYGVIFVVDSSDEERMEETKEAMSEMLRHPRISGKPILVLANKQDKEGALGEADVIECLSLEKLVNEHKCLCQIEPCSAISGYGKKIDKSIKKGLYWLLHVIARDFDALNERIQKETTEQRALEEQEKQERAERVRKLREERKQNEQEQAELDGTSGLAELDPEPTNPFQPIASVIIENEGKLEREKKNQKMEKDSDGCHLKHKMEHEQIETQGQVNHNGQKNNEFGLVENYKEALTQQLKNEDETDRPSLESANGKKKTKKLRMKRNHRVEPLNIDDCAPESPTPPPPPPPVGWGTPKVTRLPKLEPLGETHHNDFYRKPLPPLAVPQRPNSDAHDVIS
log2 fold change (vemurafenib): -0.075
log2 fold change [1]: -0.039
log2 fold change (barasertib): -0.041
log2 fold change (volasertib): 0.065
log2 fold change [3]: -0.043
log2 fold change [4]: 0.325
log2 fold change [5]: -0.246
log2 fold change (saracatinib): 0.007
log2 fold change (sotrastaurin): 0.117

ANXA13 isoform 2 (UniProt P27216)
log2 fold change (vemurafenib): -0.129
log2 fold change [1]: -0.071
log2 fold change (barasertib): 0.091
log2 fold change (volasertib): -0.035
log2 fold change [3]: 0.131
log2 fold change [4]: -0.179
log2 fold change [5]: 0.106
log2 fold change (saracatinib): 0.004
log2 fold change (sotrastaurin): -0.001

AKAP8 (UniProt O43823)
log2 fold change (vemurafenib): 0.006
log2 fold change [1]: 0.044
log2 fold change (barasertib): 0.056
log2 fold change [2]: -0.009
log2 fold change (volasertib): -0.03
log2 fold change [3]: -0.013
log2 fold change [4]: -0.056
log2 fold change [5]: 0.044
log2 fold change (saracatinib): 0.075
log2 fold change (sotrastaurin): 0.008

ARL8A (UniProt Q96BM9)
Chain of UniProt Q96BM9 (Q96BM9 whole entry, looked up): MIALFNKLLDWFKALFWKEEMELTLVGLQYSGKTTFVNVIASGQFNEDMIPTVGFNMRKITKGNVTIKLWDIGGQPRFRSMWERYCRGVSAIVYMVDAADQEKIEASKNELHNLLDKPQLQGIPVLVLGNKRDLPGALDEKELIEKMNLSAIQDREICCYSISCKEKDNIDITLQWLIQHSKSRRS
log2 fold change (vemurafenib): -0.029
log2 fold change [1]: -0.26
log2 fold change (barasertib): -0.026
log2 fold change [2]: -0.001
log2 fold change (volasertib): -0.037
log2 fold change [3]: -0.03
log2 fold change [4]: 0.558 (active)
log2 fold change [5]: -0.199
log2 fold change (saracatinib): 0.03
log2 fold change (sotrastaurin): 0.022

ACLY isoform 2 (UniProt P53396)
Chain of UniProt P53396 (P53396 whole entry, looked up): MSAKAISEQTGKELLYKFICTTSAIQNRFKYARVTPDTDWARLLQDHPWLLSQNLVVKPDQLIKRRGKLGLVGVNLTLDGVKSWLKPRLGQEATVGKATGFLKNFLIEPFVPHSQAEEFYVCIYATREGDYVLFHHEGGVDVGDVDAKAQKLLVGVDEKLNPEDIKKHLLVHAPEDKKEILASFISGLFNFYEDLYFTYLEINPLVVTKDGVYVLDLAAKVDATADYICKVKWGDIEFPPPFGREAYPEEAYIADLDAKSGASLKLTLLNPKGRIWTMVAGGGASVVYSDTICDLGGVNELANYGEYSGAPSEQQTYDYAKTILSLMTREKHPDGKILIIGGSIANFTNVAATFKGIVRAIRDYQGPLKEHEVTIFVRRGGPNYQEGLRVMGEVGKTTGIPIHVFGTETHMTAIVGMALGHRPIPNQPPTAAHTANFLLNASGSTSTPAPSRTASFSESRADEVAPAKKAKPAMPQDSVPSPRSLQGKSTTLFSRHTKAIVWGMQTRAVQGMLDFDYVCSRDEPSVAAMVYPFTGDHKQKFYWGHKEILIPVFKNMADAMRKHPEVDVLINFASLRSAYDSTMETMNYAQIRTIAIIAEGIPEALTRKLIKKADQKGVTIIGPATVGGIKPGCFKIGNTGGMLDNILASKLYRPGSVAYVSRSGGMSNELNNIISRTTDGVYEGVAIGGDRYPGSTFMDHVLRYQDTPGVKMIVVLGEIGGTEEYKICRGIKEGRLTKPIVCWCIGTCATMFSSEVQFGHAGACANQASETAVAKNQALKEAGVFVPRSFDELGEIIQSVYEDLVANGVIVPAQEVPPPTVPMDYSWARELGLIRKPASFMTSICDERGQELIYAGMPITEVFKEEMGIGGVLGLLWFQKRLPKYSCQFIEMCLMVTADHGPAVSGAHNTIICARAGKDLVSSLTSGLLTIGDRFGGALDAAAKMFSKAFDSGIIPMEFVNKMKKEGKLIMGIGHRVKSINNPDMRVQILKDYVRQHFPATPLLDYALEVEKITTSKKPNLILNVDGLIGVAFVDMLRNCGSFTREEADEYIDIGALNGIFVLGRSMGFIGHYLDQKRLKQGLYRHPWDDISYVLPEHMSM
log2 fold change (vemurafenib): 0.035
log2 fold change [1]: 0
log2 fold change (barasertib): -0.088
log2 fold change [2]: 0.045
log2 fold change (volasertib): -0.033
log2 fold change [3]: -0.187
log2 fold change [4]: -0.485 (active)
log2 fold change [5]: 0.43
log2 fold change (sotrastaurin): 0.02

AP5B1 (UniProt Q2VPB7)
log2 fold change [1]: 0.062
log2 fold change (barasertib): 0.035
log2 fold change [2]: 0.066
log2 fold change (volasertib): 0.011
log2 fold change [3]: 0.001
log2 fold change [4]: 0.002
log2 fold change [5]: 0.045
log2 fold change (saracatinib): -0.014
log2 fold change (sotrastaurin): -0.062

ALKBH1 (UniProt Q13686)
Chain of UniProt Q13686 (Q13686 whole entry, looked up): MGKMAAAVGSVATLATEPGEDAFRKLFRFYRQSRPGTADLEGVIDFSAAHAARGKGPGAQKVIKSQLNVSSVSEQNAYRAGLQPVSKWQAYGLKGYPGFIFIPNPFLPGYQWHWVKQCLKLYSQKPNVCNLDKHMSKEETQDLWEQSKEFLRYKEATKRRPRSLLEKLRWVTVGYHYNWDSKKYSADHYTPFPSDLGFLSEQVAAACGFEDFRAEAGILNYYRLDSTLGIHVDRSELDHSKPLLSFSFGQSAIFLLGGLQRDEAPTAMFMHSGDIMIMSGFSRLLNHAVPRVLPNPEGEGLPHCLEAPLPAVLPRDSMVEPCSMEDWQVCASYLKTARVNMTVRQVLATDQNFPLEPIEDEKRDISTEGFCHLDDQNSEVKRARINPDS
log2 fold change (vemurafenib): 0.069
log2 fold change [2]: -0.05
log2 fold change [3]: -0.043
log2 fold change [4]: 0.015
log2 fold change [5]: -0.072
log2 fold change (saracatinib): -0.037

AGPAT2 (UniProt O15120)
log2 fold change (vemurafenib): 0.33 (active)
log2 fold change [2]: 0.108
log2 fold change [3]: 0.002
log2 fold change [4]: -0.034
log2 fold change [5]: 0.023
log2 fold change (sotrastaurin): 0

ABHD13 (UniProt Q7L211)
log2 fold change (vemurafenib): 0.069
log2 fold change [1]: -0.016
log2 fold change (barasertib): 0.102
log2 fold change [2]: -0.107
log2 fold change (volasertib): 0.06
log2 fold change [4]: -0.543 (active)
log2 fold change [5]: 0.077
log2 fold change (saracatinib): 0.179
log2 fold change (sotrastaurin): -0.031

ALDH3A1 (UniProt P30838)
log2 fold change [1]: 0.014
log2 fold change (volasertib): 0.035
log2 fold change [3]: -0.399
log2 fold change [4]: -0.618
log2 fold change [5]: 0.216
log2 fold change (saracatinib): 1.2 (active)
log2 fold change (sotrastaurin): -0.007

ADK, A0A5F9ZH76
log2 fold change [1]: -0.174
log2 fold change (barasertib): -0.019
log2 fold change (volasertib): 0.167

AGGF1 (UniProt Q8N302)
Chain of UniProt Q8N302 (Q8N302 whole entry, looked up): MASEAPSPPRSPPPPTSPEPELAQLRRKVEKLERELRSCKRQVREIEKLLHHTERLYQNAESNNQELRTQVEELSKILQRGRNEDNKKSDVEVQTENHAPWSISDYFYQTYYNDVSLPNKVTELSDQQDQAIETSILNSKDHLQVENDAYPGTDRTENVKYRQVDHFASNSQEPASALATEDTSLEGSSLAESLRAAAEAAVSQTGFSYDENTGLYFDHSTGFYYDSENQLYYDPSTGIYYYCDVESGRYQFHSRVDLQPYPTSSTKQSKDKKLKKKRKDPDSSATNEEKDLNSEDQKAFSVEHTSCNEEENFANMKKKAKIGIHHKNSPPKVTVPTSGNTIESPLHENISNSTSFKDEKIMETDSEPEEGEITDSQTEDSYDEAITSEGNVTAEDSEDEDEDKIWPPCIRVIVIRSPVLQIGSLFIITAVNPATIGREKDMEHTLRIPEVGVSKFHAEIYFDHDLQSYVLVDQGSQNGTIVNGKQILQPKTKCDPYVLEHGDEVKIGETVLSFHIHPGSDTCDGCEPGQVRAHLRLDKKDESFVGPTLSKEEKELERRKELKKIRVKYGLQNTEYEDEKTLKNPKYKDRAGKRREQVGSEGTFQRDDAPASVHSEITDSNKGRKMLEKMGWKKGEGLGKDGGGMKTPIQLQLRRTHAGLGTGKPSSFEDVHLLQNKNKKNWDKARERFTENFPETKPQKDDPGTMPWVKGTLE
log2 fold change (vemurafenib): 0.112
log2 fold change [1]: -0.043
log2 fold change (barasertib): 0.115
log2 fold change [2]: 0.084
log2 fold change (volasertib): -0.06
log2 fold change [3]: 0.001
log2 fold change [4]: -0.43 (active)
log2 fold change [5]: 0.175
log2 fold change (sotrastaurin): 0.025

ABI1 isoform 6 (UniProt Q8IZP0)
Chain of UniProt Q8IZP0 (Q8IZP0 whole entry, looked up): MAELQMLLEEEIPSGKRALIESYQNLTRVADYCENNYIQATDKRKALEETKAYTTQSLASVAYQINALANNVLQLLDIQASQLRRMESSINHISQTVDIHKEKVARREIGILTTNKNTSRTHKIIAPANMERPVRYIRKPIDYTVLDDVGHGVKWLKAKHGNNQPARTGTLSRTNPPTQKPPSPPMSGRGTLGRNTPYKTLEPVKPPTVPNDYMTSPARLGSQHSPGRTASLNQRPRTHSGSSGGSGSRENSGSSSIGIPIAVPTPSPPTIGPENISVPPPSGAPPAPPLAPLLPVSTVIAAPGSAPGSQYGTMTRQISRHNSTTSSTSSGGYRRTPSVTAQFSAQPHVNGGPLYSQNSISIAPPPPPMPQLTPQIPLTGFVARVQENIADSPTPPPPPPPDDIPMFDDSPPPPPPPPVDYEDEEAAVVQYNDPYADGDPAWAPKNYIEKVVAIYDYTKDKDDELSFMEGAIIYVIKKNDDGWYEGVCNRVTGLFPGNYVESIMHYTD
log2 fold change [1]: -0.219
log2 fold change [2]: 0.248
log2 fold change (volasertib): 0.026

ACTG1 (UniProt K7EM38)
log2 fold change [1]: -0.259
log2 fold change [2]: -0.208
log2 fold change (volasertib): -0.124

ABL1 isoform 2 (UniProt P00519)
log2 fold change (vemurafenib): 0.05
log2 fold change [1]: 0.125
log2 fold change (barasertib): 0.031
log2 fold change [2]: -0.03
log2 fold change (volasertib): -0.012
log2 fold change [3]: -0.048
log2 fold change [4]: 0.156
log2 fold change [5]: -0.097
log2 fold change (sotrastaurin): -0.012

ALDH18A1 isoform 2 (UniProt P54886)
log2 fold change (vemurafenib): 0.308
log2 fold change [3]: 0.043
log2 fold change (saracatinib): 0.13
log2 fold change (sotrastaurin): 0.121

ABRACL (UniProt Q9P1F3)
Chain of UniProt Q9P1F3 (Q9P1F3 whole entry, looked up): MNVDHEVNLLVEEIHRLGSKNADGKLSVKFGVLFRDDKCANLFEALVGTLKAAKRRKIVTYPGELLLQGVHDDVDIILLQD
log2 fold change [1]: -0.074
log2 fold change (barasertib): 0.06
log2 fold change (volasertib): -0.001
log2 fold change [4]: 0.156
log2 fold change [5]: 0.053
log2 fold change (saracatinib): 0.134
log2 fold change (sotrastaurin): 0

AIF1L (UniProt Q9BQI0)
Chain of UniProt Q9BQI0 (Q9BQI0 whole entry, looked up): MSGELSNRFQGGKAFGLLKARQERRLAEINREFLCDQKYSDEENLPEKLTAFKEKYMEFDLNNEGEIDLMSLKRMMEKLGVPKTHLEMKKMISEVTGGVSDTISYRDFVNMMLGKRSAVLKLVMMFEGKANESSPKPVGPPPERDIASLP
log2 fold change [1]: 0.049
log2 fold change (barasertib): 0.009
log2 fold change [2]: -0.101
log2 fold change (volasertib): -0.086
log2 fold change [3]: 0.091
log2 fold change [4]: 0.153
log2 fold change [5]: -0.117
log2 fold change (saracatinib): 0.13
log2 fold change (sotrastaurin): 0.115

ANP32E isoform 3 (UniProt Q9BTT0)
Chain of UniProt Q9BTT0 (Q9BTT0 whole entry, looked up): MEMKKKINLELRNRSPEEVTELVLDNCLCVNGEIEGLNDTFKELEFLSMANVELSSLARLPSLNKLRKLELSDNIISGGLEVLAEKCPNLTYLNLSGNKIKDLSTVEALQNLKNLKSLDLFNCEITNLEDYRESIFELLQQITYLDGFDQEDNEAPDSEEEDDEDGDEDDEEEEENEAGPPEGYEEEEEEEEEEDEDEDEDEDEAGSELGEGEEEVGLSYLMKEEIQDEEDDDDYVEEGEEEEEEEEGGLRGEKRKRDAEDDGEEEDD
log2 fold change (vemurafenib): 0.034
log2 fold change (barasertib): -0.086
log2 fold change [2]: -0.026
log2 fold change [4]: -0.724 (active)
log2 fold change [5]: 0.468

ACYP2 (UniProt P14621)
Chain of UniProt P14621 (P14621 whole entry, looked up): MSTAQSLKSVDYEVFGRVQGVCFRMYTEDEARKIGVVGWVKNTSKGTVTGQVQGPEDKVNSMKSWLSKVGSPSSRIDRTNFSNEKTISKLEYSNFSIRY
log2 fold change (vemurafenib): -0.245
log2 fold change [1]: -0.023
log2 fold change (barasertib): 0.04
log2 fold change (volasertib): 0.011
log2 fold change [3]: -0.007
log2 fold change [4]: 0.189
log2 fold change [5]: -0.036
log2 fold change (sotrastaurin): -0.019

ACVR1 (UniProt Q04771)
Chain of UniProt Q04771 (Q04771 whole entry, looked up): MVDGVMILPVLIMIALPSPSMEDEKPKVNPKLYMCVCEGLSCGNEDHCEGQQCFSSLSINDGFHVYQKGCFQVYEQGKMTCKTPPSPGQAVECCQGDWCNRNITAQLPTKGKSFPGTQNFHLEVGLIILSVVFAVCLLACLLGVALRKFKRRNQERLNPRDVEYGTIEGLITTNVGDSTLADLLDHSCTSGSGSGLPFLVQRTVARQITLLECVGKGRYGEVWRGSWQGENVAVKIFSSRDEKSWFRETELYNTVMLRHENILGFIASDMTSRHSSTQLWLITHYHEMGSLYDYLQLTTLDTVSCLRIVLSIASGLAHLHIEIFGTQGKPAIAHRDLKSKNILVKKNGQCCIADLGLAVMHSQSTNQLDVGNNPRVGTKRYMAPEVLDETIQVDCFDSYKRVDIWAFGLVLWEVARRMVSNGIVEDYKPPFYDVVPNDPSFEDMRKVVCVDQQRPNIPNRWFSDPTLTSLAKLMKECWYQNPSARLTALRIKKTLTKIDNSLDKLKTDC
log2 fold change (barasertib): -0.115
log2 fold change [4]: -0.244
log2 fold change [5]: 0.815 (active)

ANKRD10 (UniProt Q9NXR5)
Chain of UniProt Q9NXR5 (Q9NXR5 whole entry, looked up): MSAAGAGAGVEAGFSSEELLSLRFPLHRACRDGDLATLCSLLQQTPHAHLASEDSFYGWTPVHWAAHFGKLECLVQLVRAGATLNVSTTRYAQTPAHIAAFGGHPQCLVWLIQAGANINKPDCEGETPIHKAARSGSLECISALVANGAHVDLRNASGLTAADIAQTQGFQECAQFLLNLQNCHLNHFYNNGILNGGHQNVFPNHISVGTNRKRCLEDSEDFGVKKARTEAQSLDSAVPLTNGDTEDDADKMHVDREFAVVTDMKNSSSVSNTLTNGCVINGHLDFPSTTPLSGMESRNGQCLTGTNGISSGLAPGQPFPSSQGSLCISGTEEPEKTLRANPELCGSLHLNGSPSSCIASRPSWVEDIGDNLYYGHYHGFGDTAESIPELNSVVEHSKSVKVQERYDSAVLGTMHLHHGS
log2 fold change (vemurafenib): 0.056
log2 fold change [1]: -0.035
log2 fold change (barasertib): 0.137
log2 fold change (volasertib): 0.1
log2 fold change [3]: 0.115
log2 fold change [4]: -0.19
log2 fold change [5]: -0.022
log2 fold change (saracatinib): 0.017
log2 fold change (sotrastaurin): 0.01
